We go through 14 compounds from PubChem BioAssay AID588651 (The Scripps Research Institute Molecular Screening Center, 2011).

Molecules are shown by their SMILES. Activity calls are given as the source filed them. Cut-off read from the data, not from the text of the source: active = inhibition above about 65%; inactive = the rest.

The assay relates to Fam108b. The assay is described as follows: Fam108b inhibitors and proteome off-target selectivity – biochemical, gel-based ABPP, recombinant soluble Fam108b, HTS hits, complex proteome, late-stage follow-up (AID 588651).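 Note: Fam108b spiked into mouse brain membrane proteome.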 Conditions: FP-rhodamine labeling in proteome, at 20 µM, hits give high values.
Take `O=S(=O)(c1cc(O)ccc1O)c1cccc2c(S(=O)(=O)c3cc(O)ccc3O)cccc12`: the inhibition was 10% (inactive). The value for `Nc1cc(C(=O)O)c(N)c2c1C(=O)c1ccccc1C2=O` was 0% (inactive).

In the case of `Nc1cc2nsnc2cc1Br`, the inhibition was 0% (inactive). The value for `O=C(Nc1cccc(-c2csc(Nc3ccc(Cl)cc3)n2)c1)c1cc([N+](=O)[O-])cc(C(F)(F)F)c1` was 65% (active); that for `Cc1[nH]c2ccccc2c1C=NNC(=O)c1cccc(S(=O)(=O)Nc2cccc(C(F)(F)F)c2)c1` was 60% (inactive); that for `Cc1cc(Nc2ccc(Cl)cc2)nc(NCc2ccccc2)n1` was 0% (inactive). The value for `O=C(CCCSc1ccccc1)Nc1nc(-c2ccco2)c(-c2ccco2)s1` was 0% (inactive). `CC1CCCCN1S(=O)(=O)c1ccc(C(=O)Nc2ccccc2-c2nc3ccccc3[nH]2)cc1` (centres undefined): the inhibition was 50% (inactive).

As to `COc1cccc(C=NNc2nc(Nc3ccc([N+](=O)[O-])cc3)nc(N3CCCC3)n2)c1O`, the inhibition was 65% (active). The figure for `CC1(C)CC(=O)C2=C(C1)c1c(ccc3ccccc13)NC2c1cc([N+](=O)[O-])cc([N+](=O)[O-])c1O` (centres undefined) is 50% (inactive).

Take `O=C(Nc1ccc(-c2csc(Nc3cccc(C(F)(F)F)c3)n2)cc1)c1cccc(C(F)(F)F)c1`: the inhibition is 95% (active). With `O=C(Nc1ccc(-c2csc(Nc3ccccc3)n2)cc1)c1cc([N+](=O)[O-])cc(C(F)(F)F)c1`, the inhibition was 60% (inactive).

`Cn1c2ccccc2c2cc(C=NNC(=O)c3cc(O)ccc3O)ccc21`: the inhibition was 80% (active).

For the compound `O=C(Nc1ccc(F)cc1)Nc1ccc(N2CCCC2)c(S(=O)(=O)Nc2ccccc2Cl)c1`, the inhibition is 95% (active).
